Among the data in PubChem BioAssay (NCI) are growth values, retold here.

This is part of a sample that, as a whole, favours compounds with a hit. Of some 83,000 tested, about 20% had one in any assay.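 Interpretation: 100, growth as untreated; towards 0, rising growth inhibition; 0, no net growth; 0 to -100, cell death. Compounds scoring below 10 were considered active.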 Active and inactive are the calls of the source.

For this assay, the system named is HL-60(TB) leukemia. In words: NCI-60 one-dose screen, 48 h (100 = growth as untreated, 0 = no growth, -100 = all killed). Particulars: 10 µM unless noted.
In the case of `O=C1/C(=C/c2ccccc2[N+](=O)[O-])Oc2ccc(O)cc21`, the growth was 24.3% (inactive).

Consider `COc1cc(O)c2c(c1)[C@H]1O[C@@H]1C[C@H](O)[C@H](O)C(=O)/C=C\C[C@H](C)OC2=O`, for which the growth is 0.185% (active). For `O=C1Nc2ccccc2/C1=C/c1ccc(OCC(=O)c2ccccc2)cc1`, the growth is 105% (inactive). The figure for `Cc1cn(-c2cc(NC(=O)c3cncc(C#Cc4cnc5ccc(O[C@H]6CCOC6)nn45)c3)cc(C(F)(F)F)c2)cn1` is 37.6% (inactive); for `Cc1ccc(S(=O)(=O)c2nc(-c3ccc(F)cc3)oc2S(C)(=O)=O)cc1` it is 62.4% (inactive). As for `COc1ccc2c(c1)c(CC(=O)[Se]CC#N)c(C)n2C(=O)c1ccc(Cl)cc1`, the figure is -14% (active); as for `COc1cc2c(cc1OC)C(Sc1ccc(C)cc1)c1c(nc(N)c(C#N)c1N)O2` (stereo not drawn), -19% (active).

Consider `C#Cc1nc(C(=O)NCCC(=O)Nc2ccc(NC(=O)c3ccc(/C=C/C(=O)c4nccn4C)cc3)cc2)cs1`, for which the growth was 12.2% (inactive). As for `Cn1ccnc1C(=O)/C=C/c1ccc(C(=O)Nc2ccc(NC(=O)CCNC(=O)c3csc(Br)n3)cc2)cc1`, the growth was 41% (inactive). For the molecule `COc1ccccc1/C=C/C=N/NC1=NC2C(S1)N(C)C(=O)N2c1ccccc1` (stereo not drawn), the growth was -25.7% (active). In the case of `O=C(CCCN1C(=O)/C(=C/c2ccccc2F)SC1=S)N1CCOCC1`, the growth is 93.5% (inactive).

`COc1ccc2[nH]cc(-c3nc(N)nnc3-c3cn(C)c4ccc(Br)cc34)c2c1`: the growth was -26.6% (active).

Take `CN1CCN(c2ccc(Nc3nc(NCCNS(=O)(=O)c4ccc5ccccc5c4)c4sccc4n3)cc2)CC1`: the growth was -29.5% (active).

With `O=C(CNc1nc(-c2cccc([N+](=O)[O-])c2)cs1)Nc1cccc([N+](=O)[O-])c1`, the growth was -9.99% (active). As for `O=C1C(c2ccccc2)=C(N2CCc3ccccc32)OC1(Cl)Cl`, the figure is -14.6% (active); as for `CCn1c(SCC(=O)Nc2cccc(C(=O)/C=C/c3cc(OC)c(OC)c(OC)c3)c2)nc2ccccc2c1=O`, 48% (inactive); as for `FC(F)(F)c1cc(Br)cc(-c2cc(-c3ccc4c(c3)OCCO4)[nH]n2)c1`, 6.8% (active).

For `CC1(COc2ccc3ncc(C#Cc4cncc(C(=O)Nc5cc(C(C)(C)C)on5)c4)n3n2)COC1`, the growth is 23% (inactive). Consider `CC(C)(C)Nc1nc2c(OCCc3ccccc3)cccn2c1-c1cccc(F)c1`, for which the growth is -30.2% (active).

Regarding `Cc1csc(/N=C(N)/N=C(\N)c2cccnc2)n1`, the growth was 65.9% (inactive). Turning to `Oc1ccc(CSc2nnc(-c3ccccc3)n2-c2ccccc2)c2cccnc12`, the growth is 7.9% (active). Regarding `CCOC(=O)c1c(NCC(=O)Nc2cccc([N+](=O)[O-])c2)sc2c1CCCC2`, the growth was 1.42% (active). `N#Cc1c(-c2cccs2)cc(-c2cnccn2)nc1SCC(=O)N/N=C/c1cccs1`: the growth was 96.2% (inactive). Turning to `COc1cc(NC2=C(Cl)C(=O)c3nc(C)ccc3C2=O)cc(OC)c1`, the growth was -13.4% (active). In the case of `Clc1nc2ccccc2nc1-c1nnc(C2CCCCC2)o1`, the growth was 66.6% (inactive). For the molecule `O=C(Nc1nonc1-c1ccccc1)c1ccc(C(F)(F)F)cc1`, the growth was 79.1% (inactive).

For the molecule `CCN1CCN(S(=O)(=O)c2oc(-c3ccc(Cl)cc3)nc2C#N)CC1`, the growth was 7.25% (active).

As to `Cn1ccnc1C(=O)/C=C/C=C/c1ccc(C(=O)Nc2ccc(F)cc2)cc1`, the growth is 13.3% (inactive).
